Assay outcomes deposited in PubChem BioAssay by National Center for Advancing Translational Sciences (NCATS).
VACV Venus inh = inhibitors of vaccinia virus (Venus reporter); 330,000 compounds, 0.46% hits; Potency, µM (highest dose often 36.5 µM), without a hit: at the highest dose activity change, negative = inhibition, most hits filed as inhibitors; Vaccinia virus Venus reporter expression, fluorescence; AID 720580; calls by dose curve; tested in A549 cells; note: potency is the fitted concentration of half-maximal effect; nearly all actives have a fitted effect of over 30% in size
HCMV inh = blocks human cytomegalovirus replication | 410,000 compounds, 4.5% hits | activity change, negative = inhibition, % at 57.5 µM | HFF cells, HCMV-luciferase reporter, 72 h; hits give low values; in the data active = activity change below about -60%; inconclusive = no clear call, values can overlap the other calls; inactive = above about -39%
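Compounds were evaluated in HFFs infected with an HCMV luciferase reporter virus (MOI 1 PFU/cell). Luciferase in lysates collected 72 h post infection served as the replication measure.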
HCV inhibitor = inhibitors of hepatitis C virus infection; Huh7.5.1 HCVcc-Cre infection, luciferase reporter, 44 h; Potency, µM (titrated, usually from 41.8 µM), for the others: at the top dose activity change, negative = inhibition, actives largely listed as inhibitors; 340,000 compounds, 3.4% hits; active = well fitted inhibition curve with a large enough effect; inconclusive = small, poorly fitted or top-dose-only effect, or another doubt; inactive = no such curve, though single readings can be large or run the other way; note: potency is the fitted concentration of half-maximal effect
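Antiviral activity was scored by luciferase reporter output from cells infected with HCVcc-Cre (~0.5 moi) in presence of compound, 44 h infection period, cells seeded 1,000/well 4 h prior.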
MARV entry inh = Marburg virus entry inhibition | 300,000 compounds, 1.8% hits | Marburg virus pseudotyped entry inhibition, cell reporter | Potency, µM (series often up to 37.8 µM), without a hit: top-dose activity change, negative = inhibition, usual class: inhibitors; calls by dose curve; tested in HEK293 cells; note: potency is the fitted concentration of half-maximal effect
VACV mCherry inh = inhibitors of vaccinia virus infection (mCherry reporter signal); Vaccinia virus mCherry reporter infection, fluorescence; Potency, µM (doses to about 36.5 µM), inactives show at the top dose activity change, negative = inhibition, actives largely listed as inhibitors; 310,000 compounds, 0.63% hits; AID 720579; calls by dose curve; tested in A549 cells; note: potency is the fitted concentration of half-maximal effect; nearly all actives have a fitted effect of over 35% in size
LASV entry inh = blocks Lassa virus binding to or entry into cells; Potency, µM (series often up to 37.9 µM), for inactives: at the highest dose activity change, negative = inhibition, usual class: inhibitors; AID 540256; Lassa virus pseudotype entry inhibition, cell reporter; 300,000 compounds, 1.2% hits; calls by dose curve; tested in HEK293 cells; note: potency is the fitted concentration of half-maximal effect; nearly all actives have a fitted effect of over 50% in size
* = called active by the depositor; i = inactive; u = inconclusive; x = not tested or not shown; ! = not active in a repeat; [ ] = dose if it differs, or a comment. Compounds with a hit are over-represented: about 7.8% of the library has one in this group of screens. % is set by controls: 0 for no effect and ±100 for the full control effect.

SMILES | VACV Venus inh | HCMV inh | HCV inhibitor | MARV entry inh | VACV mCherry inh | LASV entry inh
CCOC(=O)CSc1nc2c(c(=O)[nH]c(=O)n2C)n1Cc1ccccc1 | x | 65 | 2.8µM* | x | x | x
O=C(CNC(=O)c1cccs1)OCC(=O)c1ccc([N+](=O)[O-])cc1 | -4% | -65* | 9% | -24%[46.1 µM] | -6% | 9%
Cc1noc(C)c1CSCC(=O)N1CCN(c2ccc([N+](=O)[O-])cc2)CC1 | u | u | 11µM* | u | x | u
CCOc1ccc(-c2cn(-c3ccc(C)cc3)c(SCC(=O)Nc3ccc(C)cc3)n2)cc1 | -24% | 11 | x | x | -18% | -13%[46.1 µM]
COc1ccc(F)cc1S(=O)(=O)N1CCC(C(N)=O)CC1 | 13µM* | -15 | 35% | -5%[46.1 µM] | u | -15%
COc1ccc(OCCCC(=O)Nc2cc(S(=O)(=O)N3CCCCC3)ccc2OC)cc1 | x | 14 | u | x | x | x
Cc1ccc2c(c1)C1C[N+](C)(CC(=O)c3ccc(Cl)cc3Cl)CCC1N2C(=O)c1ccc(F)cc1 (stereo not given) | x | 38 | 13µM* | x | x | x
Cc1ccc(Cl)cc1NC(=O)Cn1cc2c(n1)CCCCC2 | -3% | -15 | x | -22%[46.1 µM] | 2% | -2%[46.1 µM]
Cc1cccc(NC(=S)N(CCc2ccncc2)C(C)C)c1C | -17% | 9 | 1% | u | -17% | -3%[46.1 µM]
O=c1c2ccccc2nc(SCc2ccc(F)cc2Cl)n1CCCN1CCOCC1 | x | -39 | 10µM* | x | x | x
CCOC(=O)c1ccc(N2C(=O)c3n[nH]c(C)c3C2c2ccccn2)cc1 (stereo not given) | -15% | -6 | 13% | x | i | x
CCN(CC)S(=O)(=O)c1cccc(C(=O)N[C@H](C(=O)NCc2ccc(Cl)cc2)C(C)C)c1 | -26% | -17 | u | 10µM* | -6% | 13µM*
CC(C)c1nc2n(n1)C1(CCCCC1)[C@@H]1CCCC[C@@H]1N2 | 12% | -14 | x | -16%[46.1 µM] | -15% | -1%[46.1 µM]
CC(=O)Nc1ccc(Nc2ccc3cc(S(=O)(=O)N4CCCCC4)ccc3n2)cc1 | -9% | -5 | x | x | -15% | -4%[46.1 µM]
Cc1ccc(C)c(N2CCN(C3=C(c4ccccc4)C(=O)c4ccccc43)CC2)c1 | 6% | 19 | x | 0%[46.1 µM] | -2% | 5%[46.1 µM]
O=C(NNc1ccc([N+](=O)[O-])cc1)c1ccccc1Cl | -9% | -86* | 7% | x | -13% | x
O=C1OC(Nc2nc(-c3ccc(F)cc3)cs2)c2ccccc21 (stereo not given) | u | -91* | -7% | u | u | 1%[46.1 µM]
COc1ccc(-c2cc(=O)c3ccccc3o2)cc1OC | 0% | x | x | x | i | x
O=C(c1ccccc1)c1ccc(OCCOCCN2CCN(Cc3ccccc3)CC2)cc1 | -26% | -26 | 14µM* | u | u | -2%
CC(C)CCn1c(Sc2nc3ccccc3o2)nc2c1c(=O)[nH]c(=O)n2C | u | -78* | u | u | u | -19%
CC(C)S(=O)(=O)c1csc(C(=O)Nc2ccc(F)cc2)c1N | -21% | 72 | 3.2µM* | u | u | u
COc1ccc(CNC(=O)Cc2csc3nc(-c4ccc(F)cc4)cn23)cc1 | -11% | -27 | x | x | i | 0%[46.1 µM]
COc1ccc(S(=O)(=O)Nc2ccc3ccccc3c2)cc1C | x | -13 | 11µM* | u | x | -4%
CCOC(=O)c1c(NC(=O)CSc2nnc3c(n2)[nH]c2ccc(F)cc23)sc(C(C)=O)c1C | x | 1 | u | -3% | x | -22%
CCc1cccc(NC(=O)CCC(=O)N2CCSc3ccccc32)c1 | -14% | -66*! | -23% | x | i | -5%[46.1 µM]
SMILES | VACV Venus inh | HCMV inh | HCV inhibitor | MARV entry inh | VACV mCherry inh | LASV entry inh
CC(=O)c1ccccc1NC(=O)CSc1nc2ccccc2c(=O)n1CCCN1CCOCC1 | -5% | -22 | -12% | 5% | -11% | 3%
CCOc1cc(C2c3c(n[nH]c3C)C(=O)N2c2ccc(C)cc2)ccc1O (stereo not given) | x | -81* | u | 12% | x | -27%
Cc1ccccc1NC(=S)NCCSc1ccc(Cl)cc1 | -7% | -64* | u | u | -10% | u
CN(C)c1nc(Nc2ccccc2)nc(N(C)C)n1 | -11% | 50 | u | 3.5µM* | -14% | 22%
CCCCCn1c(=O)c(C(=O)NCc2ccccc2Cl)c(O)c2ccccc21 | x | -74* | 6% | x | x | x
O=[N+]([O-])c1cccc2c([As](=O)(O)O)cccc12 | -14% | -74* | u | -6%[46.1 µM] | i | 9%[46.1 µM]
Cc1ccc(NC(=O)/C(C#N)=C/c2cc(C)n(-c3ccc(Br)cc3)c2C)cc1C | -19% | -108* | x | x | -9% | 10%[46.1 µM]
COc1cccc(NC(=O)CCNS(=O)(=O)c2ccc3c(c2)CC(C)N3C(=O)C2CC2)c1 (stereo not given) | 0%[7.34 µM] | -71* | 3% | x | i[7.34 µM] | x
CC(C)C[C@H]1CNC(=S)N1C[C@H]1CCCN1C[C@H](Cc1ccccc1)N1C[C@H](Cc2ccc(O)cc2)N(CC2CCCCCC2)C1=S | u | -84* | x | x | -24% | x
C=CC[C@@](C(C)=O)(C(=O)OC)[C@@H](NC(=O)OC)c1ccccc1 | x | x | x | -3%[14.2 µM] | x | x
CC(C)C[C@@H]1NC(=O)[C@H](CCCN)NC(=O)[C@H](C(C)C)NC(=O)[C@@H]2CCCN2C(=O)[C@@H](Cc2ccccc2)NC(=O)[C@H](CC(C)C)NC(=O)[C@H](CCCN)NC(=O)[C@H](C(C)C)NC(=O)[C@@H]2CCCN2C(=O)[C@@H](Cc2ccccc2)NC1=O | u | x | x | x | 4.5µM* | x
COc1ccc(-c2[nH]ncc2CN2CCOc3c(cc(-c4cccc(OC)n4)cc3OC)C2)cc1 | -4% | x | x | x | i | x
CC(C)C[C@H]1CNC(=S)N1CC1CCCN1C[C@H](Cc1ccccc1)N1C[C@H](Cc2ccc(O)cc2)N(CC2CCCCC2)C1=S (stereo not given in full) | u | 8 | 10µM* | x | u | x
O=C(O)c1cnn2c(C(F)(F)F)cc(-c3ccco3)nc12 | x | 0 | 5% | u | x | -5%
COc1ccc2nc(N=NC3=C(O)CC(C)(C)CC3=O)sc2c1 | -7% | -95* | u | 13µM* | u | 15µM*
O=C(Nc1ccc(S(=O)(=O)N2CCOCC2)cc1)c1cc(-c2ccccc2O)n[nH]1 | -6%[7.34 µM] | u | -18% | x | -10%[7.34 µM] | x
CSc1ncccc1C(=O)NCC1Cc2cc(-c3cnccn3)ccc2O1 (stereo not given) | 7% | x | x | x | -2% | x
COc1ccc(OC)c(NC(=O)c2cc3c(s2)-c2ccccc2SC3)c1 | -12% | 1 | x | 2%[46.1 µM] | 6% | 12%[46.1 µM]
OCCNC(=S)NCCc1ccccc1 | -2% | u | 4% | 3% | i | -8%
CN(C(=O)COC(=O)/C=C/c1cccc([N+](=O)[O-])c1)C1CCS(=O)(=O)C1 (stereo not given) | 2.8µM* | -32 | -6% | 3.5µM* | 1.8µM* | -12%
CCCCCOC(=O)CSc1nc2sc3c(c2c(=O)n1-c1ccccc1)CC(C)(CC)OC3 (stereo not given) | 7% | -4 | x | x | 1% | -27%[46.1 µM]
CCCC(=O)Nc1ccc2nc(SCCOc3ccccc3)sc2c1 | -13% | -60* | x | -26%[46.1 µM] | -12% | -16%[46.1 µM]
